{"source": "the supplement of paper PMC3334620", "note": "Over roughly 33,000 sequences, “E-score (-0.5 to 0.5)” has its median near -0.043; the highest 2% begin near 0.37. Only a selection was taken, and the highest values are over-represented in it overall.", "data": [{"target": "T1, Upc2 (UniProt Q12151)", "T1 sequence": "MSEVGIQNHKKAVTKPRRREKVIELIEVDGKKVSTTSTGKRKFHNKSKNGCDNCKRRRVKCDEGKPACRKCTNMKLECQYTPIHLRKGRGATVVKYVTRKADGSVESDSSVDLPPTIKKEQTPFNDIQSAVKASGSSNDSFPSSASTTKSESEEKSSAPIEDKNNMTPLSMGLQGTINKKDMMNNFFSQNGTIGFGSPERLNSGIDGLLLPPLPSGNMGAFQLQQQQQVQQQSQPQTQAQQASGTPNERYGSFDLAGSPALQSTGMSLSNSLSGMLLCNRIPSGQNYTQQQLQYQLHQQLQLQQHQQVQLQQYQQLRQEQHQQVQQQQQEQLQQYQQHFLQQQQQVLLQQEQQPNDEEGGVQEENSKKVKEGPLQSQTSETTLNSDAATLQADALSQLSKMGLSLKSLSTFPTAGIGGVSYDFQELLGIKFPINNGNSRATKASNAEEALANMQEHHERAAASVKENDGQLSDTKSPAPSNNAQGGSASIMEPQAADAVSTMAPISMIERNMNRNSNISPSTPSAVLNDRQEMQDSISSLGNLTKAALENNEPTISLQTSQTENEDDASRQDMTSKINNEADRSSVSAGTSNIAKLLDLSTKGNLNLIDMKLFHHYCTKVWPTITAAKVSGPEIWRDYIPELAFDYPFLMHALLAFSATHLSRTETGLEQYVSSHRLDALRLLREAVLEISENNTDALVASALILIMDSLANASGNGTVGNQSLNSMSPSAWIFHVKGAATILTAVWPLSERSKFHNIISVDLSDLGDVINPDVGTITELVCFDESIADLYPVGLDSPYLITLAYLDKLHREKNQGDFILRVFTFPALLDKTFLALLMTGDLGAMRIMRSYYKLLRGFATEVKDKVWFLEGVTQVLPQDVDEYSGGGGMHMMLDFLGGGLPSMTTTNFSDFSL", "test": "PBM E-score (8-mer binding enrichment) (E-score (-0.5 to 0.5)); higher = stronger / more preferred TF binding", "settings": "protein concentration: 200 nM; construct: GST-full length", "method_in_brief": "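Full-length yeast transcription factors or their DNA-binding domains, GST-tagged and expressed with PURExpress, were applied at about 100-200 nM to universal all-10-mer Agilent arrays. These arrays had been made double-stranded by primer extension on fresh or once-stripped slides. Detection used fluorescent anti-GST, normalisation used masliner, and E-scores for ungapped eight-base words pooled with reverse complements came from the Universal PBM Analysis Suite.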", "values": [{"sequence": "ACGCTAGG", "PBM E-score": -0.165}, {"sequence": "AGCCGAAG", "PBM E-score": -0.185}, {"sequence": "ACGCCATC", "PBM E-score": -0.0963}, {"sequence": "GAGGGCGC", "PBM E-score": -0.0991}, {"sequence": "GGACGACC", "PBM E-score": -0.212}, {"sequence": "CACGAAGC", "PBM E-score": 0.017}, {"sequence": "ACGAGGCG", "PBM E-score": 0.4}, {"sequence": "AAAGCAGT", "PBM E-score": -0.125}, {"sequence": "ATATGAAG", "PBM E-score": -0.19}, {"sequence": "GGTTACCA", "PBM E-score": 0.156}, {"sequence": "CAACCAGC", "PBM E-score": -0.203}, {"sequence": "ACGAGGGC", "PBM E-score": 0.388}, {"sequence": "AGACCCAT", "PBM E-score": -0.186}, {"sequence": "CGCTGGGA", "PBM E-score": -0.0151}, {"sequence": "ACACCGAG", "PBM E-score": -0.024}, {"sequence": "CGGTAAAC", "PBM E-score": 0.206}, {"sequence": "AGAACAAA", "PBM E-score": 0.103}, {"sequence": "AGTACGCA", "PBM E-score": -0.0414}, {"sequence": "CGTCGTTA", "PBM E-score": 0.376}, {"sequence": "GGTTTAGA", "PBM E-score": -0.055}, {"sequence": "GGTACCAC", "PBM E-score": -0.18}, {"sequence": "ATATAATA", "PBM E-score": -0.0226}, {"sequence": "AGCAGATG", "PBM E-score": -0.221}, {"sequence": "GGGCTGTA", "PBM E-score": -0.0846}, {"sequence": "CACGACTG", "PBM E-score": 0.0762}, {"sequence": "GACGAGTA", "PBM E-score": 0.104}, {"sequence": "CCGTACAG", "PBM E-score": 0.418}, {"sequence": "CGGTTCAC", "PBM E-score": -0.117}, {"sequence": "CTACCGTA", "PBM E-score": 0.301}, {"sequence": "ACACGAAT", "PBM E-score": 0.258}, {"sequence": "CCGAAGGA", "PBM E-score": -0.0603}, {"sequence": "CACTGTGC", "PBM E-score": -0.118}, {"sequence": "GGTTACTA", "PBM E-score": -0.0998}, {"sequence": "CGAACAAA", "PBM E-score": 0.183}, {"sequence": "CATGGACA", "PBM E-score": -0.178}, {"sequence": "AGCAATCC", "PBM E-score": -0.121}, {"sequence": "ACGAGGCT", "PBM E-score": 0.406}, {"sequence": "CGCGTTTA", "PBM E-score": 0.415}, {"sequence": "CCAGAGGA", "PBM E-score": -0.256}, {"sequence": "CAAGCGAC", "PBM E-score": 0.169}, {"sequence": "AAGCGACT", "PBM E-score": 0.243}, {"sequence": "GTTTCGGA", "PBM E-score": 0.219}, {"sequence": "ATAGTATC", "PBM E-score": 0.0546}, {"sequence": "AGGTTACG", "PBM E-score": 0.221}, {"sequence": "AGTCGTGA", "PBM E-score": -0.0656}, {"sequence": "ACGGTACC", "PBM E-score": 0.0672}, {"sequence": "CCGAACGG", "PBM E-score": 0.199}, {"sequence": "GAACGGGC", "PBM E-score": 0.291}, {"sequence": "TCGCATAA", "PBM E-score": 0.383}, {"sequence": "ACAGTAGA", "PBM E-score": -0.0149}, {"sequence": "AGTCTACA", "PBM E-score": -0.115}, {"sequence": "CGTGCTTC", "PBM E-score": 0.014}, {"sequence": "CCAGTACA", "PBM E-score": -0.157}, {"sequence": "CATACGAA", "PBM E-score": 0.466}, {"sequence": "AGTTTTCA", "PBM E-score": -0.0402}, {"sequence": "GCGTATCA", "PBM E-score": 0.182}, {"sequence": "ATCGTAGC", "PBM E-score": 0.356}, {"sequence": "ATTATGAG", "PBM E-score": -0.102}, {"sequence": "CTTATGCC", "PBM E-score": -0.0216}, {"sequence": "CTAACCGA", "PBM E-score": 0.37}, {"sequence": "TAAGTAAA", "PBM E-score": -0.00508}, {"sequence": "GGCGTAAC", "PBM E-score": 0.0403}, {"sequence": "TGAAGGCA", "PBM E-score": -0.0834}, {"sequence": "ATCGATTG", "PBM E-score": 0.0896}, {"sequence": "CGAACGAC", "PBM E-score": 0.401}, {"sequence": "CGTACACC", "PBM E-score": 0.382}, {"sequence": "ATTCGTTC", "PBM E-score": 0.428}, {"sequence": "CCTTTACA", "PBM E-score": -0.0853}, {"sequence": "AGTAAAGA", "PBM E-score": -0.212}, {"sequence": "CACGATAC", "PBM E-score": 0.197}, {"sequence": "ATCGCATA", "PBM E-score": 0.318}, {"sequence": "CCACTGTA", "PBM E-score": 0.0804}, {"sequence": "GCTGGATA", "PBM E-score": -0.131}, {"sequence": "CTTCGTTA", "PBM E-score": 0.345}, {"sequence": "AGCGTACC", "PBM E-score": 0.212}, {"sequence": "CTAAGTTC", "PBM E-score": -0.0418}, {"sequence": "AGTGGTCC", "PBM E-score": -0.123}, {"sequence": "CGTTCCCC", "PBM E-score": 0.333}, {"sequence": "AGTACCAC", "PBM E-score": -0.0837}, {"sequence": "CGTTTGAC", "PBM E-score": 0.363}, {"sequence": "ACGAGAAC", "PBM E-score": 0.375}, {"sequence": "ACGAACAG", "PBM E-score": 0.314}, {"sequence": "GAATCTAA", "PBM E-score": 0.111}, {"sequence": "AATACGGG", "PBM E-score": 0.229}, {"sequence": "ACTATGAA", "PBM E-score": -0.0506}, {"sequence": "AAACCTGT", "PBM E-score": 0.225}, {"sequence": "ACGCTGGA", "PBM E-score": 0.0743}, {"sequence": "TCCGTACA", "PBM E-score": 0.406}, {"sequence": "GCGAGGAC", "PBM E-score": -0.102}, {"sequence": "AACCTGTA", "PBM E-score": 0.118}, {"sequence": "ACCGAGCT", "PBM E-score": 0.186}, {"sequence": "AGTACGAG", "PBM E-score": 0.428}, {"sequence": "GTGTCGGA", "PBM E-score": 0.0733}, {"sequence": "CGGATTTA", "PBM E-score": 0.0862}, {"sequence": "AGTCGTCG", "PBM E-score": 0.0489}, {"sequence": "GCCTATCA", "PBM E-score": -0.187}, {"sequence": "ATAACGAA", "PBM E-score": 0.197}, {"sequence": "TACGATGA", "PBM E-score": 0.433}, {"sequence": "GGTTAAAC", "PBM E-score": 0.232}, {"sequence": "ACTACGAC", "PBM E-score": 0.272}, {"sequence": "AGTTGATA", "PBM E-score": -0.0653}, {"sequence": "AAACGGCA", "PBM E-score": 0.37}, {"sequence": "AAACCGTC", "PBM E-score": -0.0199}, {"sequence": "AGTATAAA", "PBM E-score": 0.238}, {"sequence": "CACTCGAA", "PBM E-score": 0.0152}, {"sequence": "TAACGACA", "PBM E-score": 0.381}, {"sequence": "CAGAACGG", "PBM E-score": 0.139}, {"sequence": "CCATCGAA", "PBM E-score": -0.132}, {"sequence": "ACCCGTAG", "PBM E-score": -0.11}, {"sequence": "AAAGTGTT", "PBM E-score": 0.0836}, {"sequence": "GAACGATA", "PBM E-score": 0.402}, {"sequence": "CACCACGC", "PBM E-score": -0.221}, {"sequence": "CGTATGAA", "PBM E-score": 0.405}, {"sequence": "ACGTACCG", "PBM E-score": 0.272}, {"sequence": "CGTTGCTA", "PBM E-score": 0.0827}, {"sequence": "ACAAGACT", "PBM E-score": -0.00931}, {"sequence": "TGTTTAAA", "PBM E-score": 0.0234}, {"sequence": "AAAACTCA", "PBM E-score": -0.0631}, {"sequence": "AAACGACC", "PBM E-score": 0.458}, {"sequence": "CGCTACAG", "PBM E-score": -0.105}, {"sequence": "AACGACTA", "PBM E-score": 0.379}, {"sequence": "ACGTCCCA", "PBM E-score": -0.208}, {"sequence": "GCCTTGAA", "PBM E-score": -0.189}, {"sequence": "ACGTATTG", "PBM E-score": 0.209}, {"sequence": "ACTAAACG", "PBM E-score": 0.463}, {"sequence": "GGACTACA", "PBM E-score": -0.219}, {"sequence": "CACCGTAC", "PBM E-score": 0.401}, {"sequence": "TCAGCGGA", "PBM E-score": -0.0114}, {"sequence": "GGCTATAC", "PBM E-score": 0.299}, {"sequence": "AAAACGTA", "PBM E-score": 0.123}, {"sequence": "ATGCTTAC", "PBM E-score": -0.0957}, {"sequence": "ACGATACT", "PBM E-score": 0.313}, {"sequence": "CACTTCAA", "PBM E-score": -0.0335}, {"sequence": "AGTATACA", "PBM E-score": 0.149}, {"sequence": "GAGCGATA", "PBM E-score": 0.218}]}]}
